Assay results from the supplement of paper PMC8728848.
About 410 targets per protein were measured; listed, in parts, are those with the strongest signals and a random draw of the rest.

How the values were obtained:
Experiment in all cases: glycan array binding signal (z-score within array); higher = stronger binding
Details in all cases: glycan notation: IUPAC condensed, linker removed
Fuc(a1-2)Gal = molecular target: Fuc(a1-2)Gal
Summary of the method: (§1)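 Negative Z-scores can be read as non-binding. The Z-score is calculated within each array and then averaged across arrays of one protein sequence at different concentrations or buffers and across linkers. Arrays, 3228 in all, were curated from the Consortium for Functional Glycomics database and kept only where the protein sequence was available.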

[1] = molecular target: Fuc(a1-2)Gal(b1-4)[Fuc(a1-3)]GlcNAc
Summary of the method: as §1

[2] = molecular target: Fuc(a1-2)Gal(b1-4)[Fuc(a1-3)]GlcNAc(b1-2)Man(a1-3)[Fuc(a1-2)Gal(b1-4)[Fuc(a1-3)]GlcNAc(b1-2)Man(a1-6)]Man(b1-4)GlcNAc(b1-4)[Fuc(a1-6)]GlcNAc
Summary of the method: as §1

Fuc(a1-2)[Gal(a1-3)]Gal = molecular target: Fuc(a1-2)[Gal(a1-3)]Gal
Summary of the method: as §1

[3] = molecular target: Fuc(a1-2)[Gal(a1-3)]Gal(b1-4)[Fuc(a1-3)]GlcNAc(b1-3)GalNAc
Summary of the method: as §1

[4] = molecular target: Fuc(a1-2)[GalNAc(a1-3)]Gal(b1-3)GalNAc(b1-3)Gal(a1-4)Gal(b1-4)Glc
Summary of the method: as §1

Fuc(a1-3)GlcNAc = molecular target: Fuc(a1-3)GlcNAc
Summary of the method: as §1

[5] = molecular target: Fuc(a1-3)[Gal(b1-4)]GlcNAc(b1-3)Gal(b1-4)[Fuc(a1-3)]GlcNAc
Summary of the method: as §1

[6] = molecular target: Fuc(a1-3)[Gal(b1-4)]GlcNAc(b1-6)GalNAc
Summary of the method: as §1

[7] = molecular target: Fuc(a1-3)[Gal(b1-4)]GlcNAc6S
Summary of the method: as §1

[8] = molecular target: Fuc(a1-3)[Gal3S(b1-4)]GlcNAc6S
Summary of the method: as §1

[9] = molecular target: Gal(b1-3)GalNAc(a1-3)[Fuc(a1-2)]Gal(b1-4)Glc
Summary of the method: as §1

[10] = molecular target: Gal(b1-3)GlcNAc(b1-3)Gal(b1-4)GlcNAc(b1-6)[Gal(b1-3)GlcNAc(b1-3)]Gal(b1-4)Glc
Summary of the method: as §1

[11] = molecular target: Gal(b1-3)[Neu5Ac(a2-6)]GalNAc
Summary of the method: as §1

Gal(b1-4)GlcNAc = molecular target: Gal(b1-4)GlcNAc
Summary of the method: as §1

[12] = molecular target: Gal(b1-4)GlcNAc(b1-2)Man(a1-3)[Gal(b1-4)GlcNAc(b1-2)Man(a1-6)][Gal(b1-4)GlcNAc(b1-4)]Man(b1-4)GlcNAc(b1-4)[Fuc(a1-6)]GlcNAc
Summary of the method: as §1

[13] = molecular target: Gal(b1-4)GlcNAc(b1-2)Man(a1-6)Man(b1-4)GlcNAc(b1-4)GlcNAc
Summary of the method: as §1

[14] = molecular target: Gal(b1-4)GlcNAc(b1-3)Gal(b1-4)GlcNAc(b1-3)GalNAc
Summary of the method: as §1

Gal(b1-4)GlcNAc6P = molecular target: Gal(b1-4)GlcNAc6P
Summary of the method: as §1

Gal4S(b1-4)GlcNAc = molecular target: Gal4S(b1-4)GlcNAc
Summary of the method: as §1

[15] = molecular target: GlcNAc(b1-3)Gal(b1-4)GlcNAc(b1-2)Man(a1-3)[GlcNAc(b1-3)Gal(b1-4)GlcNAc(b1-2)Man(a1-6)]Man(b1-4)GlcNAc(b1-4)GlcNAc
Summary of the method: as §1

GlcNAc(b1-3)GalNAc = molecular target: GlcNAc(b1-3)GalNAc
Summary of the method: as §1

[16] = molecular target: GlcNAc(b1-3)[GlcNAc(b1-6)]Gal(b1-4)GlcNAc
Summary of the method: as §1

[17] = molecular target: GlcNAc(b1-4)Gal(b1-4)GlcNAc
Summary of the method: as §1

[18] = molecular target: GlcNAc(b1-4)[GlcNAc(b1-6)]GalNAc
Summary of the method: as §1

[19] = molecular target: GlcNAc(b1-6)Gal(b1-4)GlcNAc
Summary of the method: as §1

[20] = molecular target: Man(a1-2)Man(a1-3)[Man(a1-2)Man(a1-6)]Man(a1-6)[Man(a1-2)Man(a1-2)Man(a1-3)]Man
Summary of the method: as §1

[21] = molecular target: Man(a1-3)[Man(a1-6)]Man(a1-6)[Man(a1-3)]Man(b1-4)GlcNAc(b1-4)GlcNAc
Summary of the method: as §1

[22] = molecular target: Neu5Ac(a2-3)Gal(b1-3)GalNAc6S
Summary of the method: as §1

[23] = molecular target: Neu5Ac(a2-3)Gal(b1-3)GlcNAc(b1-6)GalNAc
Summary of the method: as §1

[24] = molecular target: Neu5Ac(a2-3)Gal(b1-3)]Neu5Ac(a2-3)Gal(b1-4)]GlcNAc
Summary of the method: as §1

Neu5Ac(a2-3)Gal(b1-4)Glc = molecular target: Neu5Ac(a2-3)Gal(b1-4)Glc
Summary of the method: as §1

[25] = molecular target: Neu5Ac(a2-3)Gal(b1-4)GlcNAc(b1-3)Gal(b1-4)GlcNAc(b1-3)[Neu5Ac(a2-3)Gal(b1-4)GlcNAc(b1-3)Gal(b1-4)GlcNAc(b1-6)]GalNAc
Summary of the method: as §1

[26] = molecular target: Neu5Ac(a2-3)Gal(b1-4)GlcNAc6S
Summary of the method: as §1

[27] = molecular target: Neu5Ac(a2-3)Gal(b1-4)[Fuc(a1-3)]GlcNAc
Summary of the method: as §1

[28] = molecular target: Neu5Ac(a2-3)Gal(b1-4)[Fuc(a1-3)]GlcNAc(b1-2)Man
Summary of the method: as §1

[29] = molecular target: Neu5Ac(a2-3)Gal(b1-4)[Fuc(a1-3)]GlcNAc6S
Summary of the method: as §1

[30] = molecular target: Neu5Ac(a2-6)Gal(b1-4)GlcNAc(b1-3)Gal(b1-4)GlcNAc(b1-3)Gal(b1-4)GlcNAc(b1-2)Man(a1-3)[Neu5Ac(a2-6)Gal(b1-4)GlcNAc(b1-3)Gal(b1-4)GlcNAc(b1-3)Gal(b1-4)GlcNAc(b1-2)Man(a1-6)]GalNAc
Summary of the method: as §1

[31] = molecular target: Neu5Ac(a2-6)Gal(b1-4)GlcNAc6S
Summary of the method: as §1

[32] = molecular target: Neu5Ac(a2-8)Neu5Ac(a2-3)Gal(b1-4)GlcNAc
Summary of the method: as §1

[33] = molecular target: Neu5Ac(a2-8)Neu5Ac(a2-3)[Gal(b1-3)GalNAc(b1-4)]Gal(b1-4)Glc
Summary of the method: as §1

[34] = molecular target: Neu5Gc(a2-3)Gal(b1-3)GlcNAc
Summary of the method: as §1

[35] = molecular target: Neu5Gc(a2-3)Gal(b1-4)[Fuc(a1-3)]GlcNAc
Summary of the method: as §1

[36] = molecular target: Neu5Gc(a2-8)Neu5Gc(a2-3)Gal(b1-4)GlcNAc(b1-3)Gal(b1-4)GlcNAc
Summary of the method: as §1

B1: Siglec-9 (Homo sapiens), Q9Y336 (protein)
chain: MLLLLLPLLWGRERAEGQTSKLLTMQSSVTVQEGLCVHVPCSFSYPSHGWIYPGPVVHGYWFREGANTDQDAPVATNNPARAVWEETRDRFHLLGDPHTKNCTLSIRDARRSDAGRYFFRMEKGSIKWNYKHHRLSVNVTALTHRPNILIPGTLESGCPQNLTCSVPWACEQGTPPMISWIGTSVSPLDPSTTRSSVLTLIPQPQDHGTSLTCQVTFPGASVTTNKTVHLNVSYPPQNLTMTVFQGDGTVSTVLGNGSSLSLPEGQSLRLVCAVDAVDSNPPARLSLSWRGLTLCPSQPSNPGVLELPWVHLRDAAEFTCRAQNPLGSQQVYLNVSLQSKATSGVTQGVVGGAGATALVFLSFCVIFVVVRSCRKKSARPAAGVGDTGIEDANAVRGSASQGPLTEPWAEDSPPDQPPPASARSSVGEGELQYASLSFQMVKPWDSRGQEATDTEYSEIKIHR
glycan array binding signal (z-score) (Fuc(a1-2)Gal): -0.211
glycan array binding signal (z-score) [1]: -0.153
glycan array binding signal (z-score) [2]: -0.277
glycan array binding signal (z-score) (Fuc(a1-2)[Gal(a1-3)]Gal): -0.193
glycan array binding signal (z-score) [3]: -0.269
glycan array binding signal (z-score) [4]: -0.125
glycan array binding signal (z-score) (Fuc(a1-3)GlcNAc): -0.293
glycan array binding signal (z-score) [5]: 0.166
glycan array binding signal (z-score) [6]: -0.063
glycan array binding signal (z-score) [7]: 3.1
glycan array binding signal (z-score) [8]: -0.041
glycan array binding signal (z-score) [9]: -0.434
glycan array binding signal (z-score) [10]: -0.039
glycan array binding signal (z-score) [11]: -0.173
glycan array binding signal (z-score) (Gal(b1-4)GlcNAc): -0.244
glycan array binding signal (z-score) [12]: -0.418
glycan array binding signal (z-score) [13]: -0.333
glycan array binding signal (z-score) [14]: -0.054
glycan array binding signal (z-score) (Gal(b1-4)GlcNAc6P): -0.074
glycan array binding signal (z-score) (Gal4S(b1-4)GlcNAc): -0.304
glycan array binding signal (z-score) [15]: -0.042
glycan array binding signal (z-score) (GlcNAc(b1-3)GalNAc): -0.152
glycan array binding signal (z-score) [16]: -0.322
glycan array binding signal (z-score) [17]: 0.012
glycan array binding signal (z-score) [18]: -0.132
glycan array binding signal (z-score) [19]: -0.081
glycan array binding signal (z-score) [20]: -0.055
glycan array binding signal (z-score) [21]: -0.007
glycan array binding signal (z-score) [22]: 1.05
glycan array binding signal (z-score) [23]: 0.961
glycan array binding signal (z-score) [24]: 1.76
glycan array binding signal (z-score) (Neu5Ac(a2-3)Gal(b1-4)Glc): 1.09
glycan array binding signal (z-score) [25]: -0.187
glycan array binding signal (z-score) [26]: 2.21
glycan array binding signal (z-score) [27]: 1.14
glycan array binding signal (z-score) [28]: 14.8
glycan array binding signal (z-score) [29]: 16.8
glycan array binding signal (z-score) [30]: 0.878
glycan array binding signal (z-score) [31]: 1.58
glycan array binding signal (z-score) [32]: -0.259
glycan array binding signal (z-score) [33]: -0.214
glycan array binding signal (z-score) [34]: -0.028
glycan array binding signal (z-score) [35]: 0.005
glycan array binding signal (z-score) [36]: -0.178
